Test results as given in the OligoGym collection.

What follows are sequences tested against SGTA (assay: pooled miR-30 sensor sort-seq; sequence = guide strand). Conditions: shRNA.
Note: reference of the scale not given here.

TTCTGCTGCTGCATCTGCTGGG was tested. Which sensor-assay potency score (higher = more potent) did it give?
The sensor-assay potency score (higher = more potent) was 0.386.

With TCATCTGCTCGTTTCCTTCGGT as the sequence, how does the sensor-assay potency score (higher = more potent) read?
Its sensor-assay potency score (higher = more potent) is 0.113.

Which sensor-assay potency score (higher = more potent) does the source give for TTGGACTTGTATGTCTCGTTGT here?
Its sensor-assay potency score (higher = more potent) is 0.614.

How did the sensor-assay potency score (higher = more potent) turn out when TAGGCCTTGCTGTAGGCCGGGT was run?
Its sensor-assay potency score (higher = more potent) is -1.17.

For TTTTCCACTTTCATCTGCTCGT, which sensor-assay potency score (higher = more potent) is on record?
Its sensor-assay potency score (higher = more potent) is -0.241.

How did the sensor-assay potency score (higher = more potent) turn out when TATCTTGAGGTTGGACTTGTAT was run?
Its sensor-assay potency score (higher = more potent) is -0.792.

For AAGGTCACTGTCTTCTACCGTC, which sensor-assay potency score (higher = more potent) is on record?
The sensor-assay potency score (higher = more potent) was 0.33.

How did the sensor-assay potency score (higher = more potent) turn out when TTGAGCTCGATGGCTTTTCCGT was run?
The sensor-assay potency score (higher = more potent) was -0.866.

Which sensor-assay potency score (higher = more potent) does the source give for TATCAACTCTGGGTTCTGCTGC here?
The sensor-assay potency score (higher = more potent) was 0.409.

Which sensor-assay potency score (higher = more potent) does the source give for TTCCACTTTCATCTGCTCGTTT here?
Its sensor-assay potency score (higher = more potent) is 0.488.

Which sensor-assay potency score (higher = more potent) does the source give for TGAGCTGCTCTATCAACTCTGG here?
Its sensor-assay potency score (higher = more potent) is -0.693.

With TTGTATGTCTCGTTGTCGGGGT as the sequence, how does the sensor-assay potency score (higher = more potent) read?
Its sensor-assay potency score (higher = more potent) is 0.213.

What follows are sequences tested against SH3YL1 in the same assay as above. Conditions: shRNA.

For TTATATTCATTTCTGTTGCTTT, which sensor-assay potency score (higher = more potent) is on record?
The sensor-assay potency score (higher = more potent) was -0.121.

TAACTGTGATTCTGTCTCCAGC was tested. Which sensor-assay potency score (higher = more potent) did it give?
The sensor-assay potency score (higher = more potent) was -0.946.

For ATAACTGTGATTCTGTCTCCAG, which sensor-assay potency score (higher = more potent) is on record?
Its sensor-assay potency score (higher = more potent) is -0.286.

TTGCATTGATTCGTTGTCCTTC was tested. Which sensor-assay potency score (higher = more potent) did it give?
The sensor-assay potency score (higher = more potent) was 0.55.

How did the sensor-assay potency score (higher = more potent) turn out when TTGGAGGTAATTCTTTAGCAGA was run?
Its sensor-assay potency score (higher = more potent) is -1.34.

With TTGTCCTTCATTTTCATACTTT as the sequence, how does the sensor-assay potency score (higher = more potent) read?
Its sensor-assay potency score (higher = more potent) is -0.366.

With TTAACTAGTAAATCCTGTCAGT as the sequence, how does the sensor-assay potency score (higher = more potent) read?
The sensor-assay potency score (higher = more potent) was -0.0626.

How did the sensor-assay potency score (higher = more potent) turn out when TTGCTTAACTAGTAAATCCTGT was run?
The sensor-assay potency score (higher = more potent) was 0.218.

How did the sensor-assay potency score (higher = more potent) turn out when TTTTCTTGCATTGATTCGTTGT was run?
The sensor-assay potency score (higher = more potent) was 0.574.

For TTTCATAAAGATCTTCGGCTTG, which sensor-assay potency score (higher = more potent) is on record?
The sensor-assay potency score (higher = more potent) was -0.146.

Which sensor-assay potency score (higher = more potent) does the source give for TTGAGAGCCAGAGTTCAGCTGG here?
The sensor-assay potency score (higher = more potent) was 0.176.
